Measurements reported in PubChem BioAssay AID624330 (Southern Research Specialized Biocontainment Screening …, 2012).
About 2,100 (0.62%) of roughly 340,000 compounds were called active.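 Rule for the calls: active = first-screen hits whose inhibition reached a set limit at any dose in the follow-up dose series; inconclusive = inhibition above the set first-screen limit but never retested; inactive = the rest.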 A selection follows. Potency and affinity values are given separately.

Biological target: Rac GTPase-activating protein 1 (Homo sapiens) (UniProt Q9H0H5)
Experiment: blockers of MgcRacGAP-driven Rac1 GTP hydrolysis – biochemical, ADP Hunter fluorescence, primary and confirmatory, confirmation (AID 624330);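 note: fluorescence reports GDP produced by GAP-driven GTP hydrolysis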
Details: MgcRacGAP-stimulated Rac1 GTP hydrolysis, at 30 µM, active compounds read high, GST-tagged Rac1 F28L mutant substrate

Rac GTPase-activating protein 1 (Homo sapiens), sequence (Q9H0H5 whole entry, looked up): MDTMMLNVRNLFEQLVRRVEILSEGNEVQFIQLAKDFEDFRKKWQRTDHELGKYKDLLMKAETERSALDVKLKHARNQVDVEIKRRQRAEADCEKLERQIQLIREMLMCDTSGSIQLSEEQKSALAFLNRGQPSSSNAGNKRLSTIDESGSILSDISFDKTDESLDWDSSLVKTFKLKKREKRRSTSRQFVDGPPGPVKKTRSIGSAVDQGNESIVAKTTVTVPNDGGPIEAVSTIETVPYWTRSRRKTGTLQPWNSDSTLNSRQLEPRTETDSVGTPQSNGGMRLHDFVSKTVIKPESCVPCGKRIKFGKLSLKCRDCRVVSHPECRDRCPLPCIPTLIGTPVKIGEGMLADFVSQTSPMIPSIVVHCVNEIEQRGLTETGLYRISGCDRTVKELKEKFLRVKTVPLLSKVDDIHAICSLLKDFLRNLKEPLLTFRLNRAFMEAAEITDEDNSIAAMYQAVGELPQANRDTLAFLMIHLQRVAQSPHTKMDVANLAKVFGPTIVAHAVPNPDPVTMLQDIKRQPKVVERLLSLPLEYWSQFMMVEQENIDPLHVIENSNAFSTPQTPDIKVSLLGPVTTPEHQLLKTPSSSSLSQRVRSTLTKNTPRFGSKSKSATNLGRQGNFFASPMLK

inhibition, inactive:
COCCn1c(SC(C(=O)Nc2cc(C)ccc2OC)c2ccccc2)nnc1-c1ccc(Cl)cc1 (configuration not stated) 8.02%
CC(C)COP(=O)(OCC(C)C)C(O)c1ccc2c(c1)OCO2 (configuration not stated) 2.18%
N#Cc1c(-c2ccccc2)ccn(Cc2ccc(Cl)cc2)c1=O 11.4%
COc1cc(CNC2CCCCC2OC)cc(OC)c1OC (configuration not stated) 21.8%
COc1cc(CNC2CCCC2)cc(OC)c1 16.2%
Cc1ccc(C)c(N2CCN(C(=O)Cc3ccc(NC4=NC5CS(=O)(=O)CC5S4)cc3)CC2)c1 (configuration not stated) 15.3%
O=C(CNc1ccccc1)N/N=C/c1ccc2c(c1)OCO2 1.14%
O=C(CNc1ccc2c(c1)OCO2)N/N=C\c1cn(Cc2ccccc2)c2ccccc12 9.72%
CCOC(=O)Cc1csc(SC(C)C(=O)NC2CCCCC2C)n1 (configuration not stated) 10.4%
CC(=O)c1ccc(N2CCN(C(=O)c3noc4c3CSc3ccccc3-4)CC2)cc1 10.2%
CCS(=O)(=O)NC(C)C(c1cccs1)N1CCN(c2ccc(F)cc2)CC1 (configuration not stated) 8.25%
c1ccc(Cn2nnnc2C(c2cccnc2)N2CCN(c3ccccc3)CC2)cc1 (configuration not stated) 2.89%
O=S(=O)(NCC(c1cccnc1)N1CCN(c2ccccc2)CC1)c1cccs1 (configuration not stated) 2.98%
COc1ccc(N2CCN(C(c3ccccc3)c3nnnn3Cc3ccc(F)cc3)CC2)cc1 (configuration not stated) 19%
Fc1ccc(N2CCN(C(c3cccs3)c3nnnn3CCc3ccccc3)CC2)cc1 (configuration not stated) -2.42%
c1ccc(CCn2nnnc2C(c2cccs2)N2CCOCC2)cc1 (configuration not stated) 6.38%
O=S(=O)(NCC(c1cccnc1)N1CCN(c2ccc(F)cc2)CC1)c1cccs1 (configuration not stated) 5.99%
COc1ccc(N2CCN(C(c3cccs3)C(C)NS(C)(=O)=O)CC2)cc1 (configuration not stated) 27.8%
CC1CCCC(NC(=O)CN2C(=O)NC(C)(c3ccccc3)C2=O)C1C (configuration not stated) 2.02%
O=C(N/N=C/c1ccoc1)c1ccc([N+](=O)[O-])cc1 3.91%
COc1cccc2cc(C(=O)N3CC(C)OC(C)C3)c(=O)oc12 (configuration not stated) 5.05%
COC(=O)c1ccc(COC(=O)c2ccccc2OC)cc1 -1.87%
COc1ccc(C(=O)NNC(=O)c2ccccc2[N+](=O)[O-])cc1Br 2.78%
COc1ccc([C@H]2CC(=O)C=C(c3cccc(F)c3OC)C2)cc1 9.17%
Cc1ccc(C(=O)N2CCN(Cc3ccc4c(c3)OCO4)CC2)o1 3.03%
O=C(c1cccc(F)c1)N1CCN(c2ccc([N+](=O)[O-])c(N3CCOCC3)c2)CC1 9.81%
CN1C(=O)CSC1=S 6.82%
O=c1[nH]nc(CNc2cccc(C(F)(F)F)c2)c2ccccc12 7.15%
COc1ccc(OC)c(C(c2c(C)[nH][nH]c2=O)c2c(C)[nH][nH]c2=O)c1 12.8%
O=c1c(Cl)c(N2CCN(c3ccc(F)cc3)CC2)cnn1C12CC3CC(CC(C3)C1)C2 -5.26%
N#Cc1nnn2c1nc(N)c1c(F)cccc12 2.66%
Cc1ccc(S(=O)(=O)N(CC(=O)N2CCOCC2)c2ccccc2F)cc1 2.11%
COc1ccc(-c2nc3ccccc3s2)cc1NC(C)=O -7.89%
Oc1ccc(-c2nc3ccccc3s2)cc1 15.1%
COc1ccc(-c2nc3ccccc3s2)cc1O 11.7%
Oc1cccc(-c2nc3ccccc3s2)c1 8.24%
Cc1ccc(OCC(=O)N(Cc2cccc(F)c2)C2CCS(=O)(=O)C2)cc1 (configuration not stated) 8.85%
COc1ccc(C(=O)Sc2nncc3ccccc23)cc1 -1.75%
O=C(Nc1ccccc1SC(=O)c1ccccc1)c1ccccc1 18.6%
CCc1nc2ccccc2c(C(=O)OCC(=O)N(C)Cc2ccccc2)c1C 3.21%
CCN(CC)CCNC(=O)c1ccc(NC(=O)c2ccc3c(c2)CCC3)cc1 3.69%
CCN(CC(=O)Nc1ccc(NC(C)=O)cc1)CC(=O)Nc1cc(C)on1 5.22%
CSCC(=O)Nc1cc(C)on1 -9.86%
CCCCN(C)CCC(=O)Nc1ccc2c(c1)CCC2 6%
O=C(NCc1ccccn1)Nc1cccc(F)c1 7.66%
C=CCN(CC=C)c1ncnc2[nH]ncc12 0.33%
COc1cc(C)c(S(=O)(=O)Nc2ccccc2F)cc1C 0.77%
CCn1nc(C(=O)NCc2nnc3ccccn23)c2ccccc2c1=O 2.43%
CCOC(=O)C1CN(S(=O)(=O)c2ccc(OC)cc2)c2cc(S(=O)(=O)CC)ccc2O1 (configuration not stated) -8.53%
CC1=NN(C(N)=S)C(=O)C1N=Nc1ccc(Br)cc1 (configuration not stated) 12.4%
CC1=NN(C(N)=S)C(=O)C1N=Nc1ccc(Cl)cc1 (configuration not stated) 13.3%
CCC(C)NC(=O)CS(=O)Cc1nc(-c2cccc(C)c2)oc1C (configuration not stated) 2.8%
CCn1cc(C(=O)N2CCN(c3ccccn3)CC2)c2cc(OC)c(OC)cc2c1=O -4.67%
CC1=C(C(N)=O)C(c2ccc(Cl)c(Cl)c2)n2ncnc2N1 (configuration not stated) 3.56%
Cn1c(N2CCOCC2)c(C=O)c2ccccc21 8.54%
CN1CCN(c2c(/C=N/O)c3ccccc3n2C)CC1 28.5%
O=C(Nc1ccc(C(=O)O)cc1)/C(=C\c1ccco1)NC(=O)c1ccc(Br)cc1 18.2%
COc1ccc2c3c(cccc13)C(=O)N(O)C2=O 1.13%
COc1ccc2c3c(cccc13)OC2=O 5.25%
COc1ccc(CCNC(=O)c2nnc(Cc3c(F)cccc3Cl)o2)cc1OC 3.35%
O=C1N[C@H](Cc2ccccc2)CO1 3.86%
O=C1OC(Cc2ccccc2)C(c2ccccc2)C1=O (configuration not stated) 3.8%
COc1ccc(Br)cc1C(=O)Nc1cccc(-c2nnc(-c3ccco3)o2)c1 -5.03%
COc1ccc(NC(=O)c2ccc(OC(F)F)cc2)cc1Cl -1.44%
O=C(O)c1cc(N/N=C/c2c[nH]c3ccccc23)ccc1Cl 23.8%
O=C(O)c1ccc(S(=O)(=O)NN=Cc2c[nH]c3ccccc23)cc1 14.2%
COc1ccc2c(/C=N/NS(=O)(=O)c3ccc(C)cc3)c[nH]c2c1 11.2%
COc1ccc(C(=O)N/N=C/c2c[nH]c3ccccc23)cc1 16.4%
COc1ccc(S(=O)(=O)N2CCCCC2)cc1NC(=O)CCc1cc(OC)c(OC)c(OC)c1 2.57%
O=C(COC(=O)Cc1c(Cl)cccc1Cl)Nc1ccccc1-c1ccccc1 1.56%
O=C(O)C1CC(c2ccccc2)=Nc2ccccc2S1 (configuration not stated) 6.83%
CC1(C)CC(=O)C(Sc2ccccc2)=C(O)C1 -4.47%
CCOC(=O)Nc1ccc2c(c1)nc1n2CCN(CCOC)C1 8.24%
NS(=O)(=O)c1ccc(NC(=O)CSc2nc3c(c(=O)[nH]2)CCCC3)cc1 6.37%
COc1ccc(CNC(=O)CN2CCN(c3ccc(F)cc3)CC2)cc1 6.2%
CCN(CC(=O)NCc1ccc(F)cc1)C(=O)CN1CCN(c2ccccc2OC)CC1 2.73%
CCOc1ccccc1NC(=O)Cn1cnc2c(cnn2-c2ccc(C)c(C)c2)c1=O 9.09%
CC[C@@]1(C(=O)OC)N[C@H](CN(C)C(=O)c2ccc(F)cc2)[C@@H]2C(=O)N(Cc3ccccc3)C(=O)[C@@H]21 1.15%
CC(C)Cc1nnc(NC(=O)CCC(=O)NCCc2ccc(Cl)cc2)s1 4.94%
CC12CCC3c4ccc(O)cc4CCC3C1CCC2=O (configuration not stated) 5.82%
C[C@]12CC[C@@H]3c4ccc(O)cc4CC[C@H]3[C@@H]1CCC2=O 9.39%
CC(O)Cn1c(N2CCCC2)nc2c1c(=O)[nH]c(=O)n2C (configuration not stated) 4.91%
Cc1nc2ccc(-c3nc4cc(N)ccc4o3)cc2[nH]1 4.01%
c1cncc(-c2nc3cc4ccccc4cc3[nH]2)c1 21.6%
Cc1ccc2nc(C3CCCCC3)[nH]c2c1 9.42%
Cc1nc2ccc(-c3nc4ccccc4[nH]3)cc2[nH]1 22.2%
O=[N+]([O-])c1ccc2nc(C3CCCCC3)[nH]c2c1 6.17%
O=[N+]([O-])c1ccc2nc(-c3ccc(Cl)cc3)[nH]c2c1 9.26%
c1cncc(-c2nc3ccccc3[nH]2)c1 3.11%
Clc1ccc(-c2nc3ccncc3[nH]2)cc1 -13.9%
C=CCNC(=S)NNC(=O)c1ccc2c(c1)OCO2 4.79%
CC(NC(=O)C(=O)N1CCOCC1)C(c1cccs1)N1CCN(c2ccccc2)CC1 (configuration not stated) 11%
CC1CCCN(C(=O)C2CCN(S(=O)(=O)c3ccc4c(c3)CC(C)N4C(=O)C3CC3)CC2)C1 (configuration not stated) -0.15%
COc1ccc(CNC(=O)C(NS(=O)(=O)c2ccc3c(c2)CCCN3C(C)=O)C(C)C)cc1 (configuration not stated) 6.24%
COc1cccc(CNC(=O)CCS(=O)(=O)c2ccc3c(c2)NC(=O)CS3)c1 6.72%
O=C1c2ccccc2NC(c2ccccn2)N1c1ccccc1F (configuration not stated) 6.7%
O=C(NC1CCCCC1)c1cc(S(=O)(=O)N2CCCC2)ccc1Cl 9.3%
